Test results taken from the OligoGym collection.

The sequences below were run against NDUFA9 (assay: pooled miR-30 sensor sort-seq; sequence = guide strand). Conditions: shRNA.
Also: reference of the scale not given here.

Point of comparison: TTAAGGAATCTATCCTCTCTTC, sensor-assay potency score (higher = more potent) -0.535. Against it:
- TGACTGAGGAACGTCCACCTTT — lower, -0.755
- TAGAATCTTTATCTCTCGCGTC — higher, -0.0518
- TTTAACTGTCTTCCAGCCCAAG — lower, -1.24
- TTATTTCAAAGACTCTTGCTAC — higher, -0.0759
- TTCAACTCCAGCTTCCTTGGAC — higher, 0.368
- TATAGGACCAAACCGATGCATA — lower, -1.43
- TACTTTCTCTCCAACAGCCTTA — higher, 0.0635
- TTGCTGTGTTGTACTACTCGTC — higher, -0.266
- TTGATGACCACATTGCTGTGTT — higher, 0.542
- TGTGTTGTACTACTCGTCGGAT — higher, -0.517
- TTAACTGCATTAACAATTCCTT — lower, -0.73

The sequences below were run against NDUFAB1 in the same assay as above. Conditions: shRNA.

Point of comparison: TACGTAAAGAACACGGTCCTGG, sensor-assay potency score (higher = more potent) 0.0334. Against it:
- AAGTCCATCAGAATCACTCTGT — higher, 0.545
- TACAATTTCTTGTGGACACATT — lower, -0.835
